Compound activity as filed in PubChem.
Only some compounds are listed: those with a hit (about 1.3% of all), similar ones and a draw of the others.
IL-2 act – IL-2 activation; IL-2 activation reporter assay, cell-based qHTS; stimulated with anti-CD3/CD4/CD28 beads; in transgenic mouse T cells; activation, % (series mostly up to about 46 µM); 360,000 tested, 0.065% active; in the data active means activation above about 50%; inconclusive means mostly about 30% to 49%; further: 0% is about no effect
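EGFP and DsRed fluorescence is measured by plate cytometry in unstimulated transgenic mouse T cells exposed to compound for 60 minutes, then stimulated 18 hours at 37 degrees C with anti-CD3/anti-CD4 beads plus anti-CD28.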
a7 integrin act – activators of alpha7 integrin expression for muscular dystrophy. Potency, µM (top dose mostly 38.3 µM), without a hit: at the top dose activation, usual class: activators. 350,000 tested, 0.064% active. alpha7betagal myoblasts, beta-gal FDG fluorescence, 48 h;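 further: potency means the concentration at half of the fitted maximal effect; 100% = response of the positive control SU9516; nearly all actives have a fitted effect of over 60% in size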
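alpha7betagal+/- myoblasts (passage 13, 250/well) treated 48 h at 37C with compounds at 1:260 dilution of DMSO stock. Lysed, then beta-galactosidase activity read as FDG fluorescence (ex 480/em 540) after 30 min, with pre-read for autofluorescence.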
PKM2 activator – increases activity of human pyruvate kinase M2 | purified PKM2, Kinase-Glo ATP luminescence, activation; response scale: 0% is enzyme alone, no compound | Potency, µM (highest dose often 57.5 µM), inactives show top-dose activation, hits mostly activators | 260,000 tested, 0.34% active | AID 1631; further: potency means the concentration at half of the fitted maximal effect; on the % scale 0 is the no-effect control and ±100 the full control effect; nearly all actives have a fitted effect of over 55% in size
Target sequence (P14618 whole entry, looked up): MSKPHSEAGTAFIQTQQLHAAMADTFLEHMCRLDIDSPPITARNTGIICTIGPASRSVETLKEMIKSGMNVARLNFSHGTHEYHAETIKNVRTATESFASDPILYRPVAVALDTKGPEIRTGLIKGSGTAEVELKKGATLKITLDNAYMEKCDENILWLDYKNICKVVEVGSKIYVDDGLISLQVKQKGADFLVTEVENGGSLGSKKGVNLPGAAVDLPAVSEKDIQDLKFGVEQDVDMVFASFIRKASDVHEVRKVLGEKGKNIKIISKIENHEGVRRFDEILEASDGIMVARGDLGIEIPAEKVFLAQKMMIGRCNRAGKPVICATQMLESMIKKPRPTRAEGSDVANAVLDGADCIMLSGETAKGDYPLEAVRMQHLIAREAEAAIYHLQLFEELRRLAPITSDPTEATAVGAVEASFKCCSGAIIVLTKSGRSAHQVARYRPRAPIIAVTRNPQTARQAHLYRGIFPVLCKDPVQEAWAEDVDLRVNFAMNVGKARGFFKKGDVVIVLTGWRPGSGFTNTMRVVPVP
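Purified hPK-M2 (>95% pure) converted ADP (0.1 mM final) to ATP with 0.5 mM PEP in 50 mM imidazole pH7.2, KCl, MgCl2, Tween 20, BSA; 1 h at room temperature. ATP detected by Kinase-Glo luminescence.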
BRCA1 expr up – increases BRCA1 expression; Potency, µM (series often up to 46.1 µM), for inactives: top-dose activation, actives largely listed as activators; AID 624202; MCF7-BRCA1-FFLuc reporter, luminescence, 48 h; response scale: scaled: vehicle 0%, 10 µM genistein 100%; 380,000 tested, 1.1% active; further: potency means the concentration at half of the fitted maximal effect; nearly all actives have a fitted effect of over 80% in size
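MCF7-BRCA1-FFLuc, 2000 cells/well; 2 h attach, 37 °C/5% CO2; compound 48 h; luciferase substrate 15 min; luminescence end-point. Norm. to genistein 10 microM max activation and DMSO; concentration-response curves fitted.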
Apoferritin bind – candidate novel general anesthetic via apoferritin binding; P02791; apoferritin/1-aminoanthracene competitive binding, fluorescence; Potency, µM (highest dose often 77.5 µM), without a hit: at the highest dose activity change, negative = displacement, hits mostly inhibitors; 350,000 tested, 0.074% active; further: potency means the concentration at half of the fitted maximal effect; on the % scale 0 is the no-effect control and ±100 the full control effect; nearly all actives have a fitted effect of over 20% in size
Target sequence (P02791 2-175 limits assumed): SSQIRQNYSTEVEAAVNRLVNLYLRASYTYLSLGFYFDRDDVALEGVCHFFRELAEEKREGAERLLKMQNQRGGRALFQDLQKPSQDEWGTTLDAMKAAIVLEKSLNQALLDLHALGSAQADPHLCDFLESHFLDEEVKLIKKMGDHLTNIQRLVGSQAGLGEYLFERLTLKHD
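Horse-spleen apoferritin (10 uM) in 50% saturated 1-aminoanthracene in PBS was incubated 10 min at room temperature with compound. Fluorescence (ex 380, em 535 nm) was normalized to free and bound 1-AMA, with concentration-response fitted by a four-parameter Hill equation.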
HeLa viability – counter-screen for pyruvate kinase M2 activators: HeLa cytotoxicity | activity change, negative = cytotoxicity, % at 57.5 µM | 230 tested, under 10 active | AID 1898 | shares compounds with PKM2 activator | HeLa viability, CellTiter-Glo ATP luminescence, 24 h; further: % of control where 0% means no effect
* hit, by the source's call; ? = inconclusive; / = no result given; [ ] = another dose, or the depositor's remark. Unless noted, the call rests on the fitted dose curve; in most records, active means well fitted curve in the direction sought with a large enough effect; inconclusive means small, poorly fitted or top-dose-only effect, or another doubt; inactive means no such curve, though single readings can be large; an effect the other way counts as inactive or inconclusive.

SMILES	IL-2 act	a7 integrin act	PKM2 activator	BRCA1 expr up	Apoferritin bind	others
CCN1C(=NCc2cccc(C(F)(F)F)c2)N[C@@H](c2cccc(C(F)(F)F)c2)C(C(=O)OC)=C1C	/	/	/	-68.0%	/
Cc1cc2c(s1)c1cnn(-c3ccccc3)c(=O)c1n2C	-0.3	/	/	-0.7%	/	HeLa viability=3.1
CC1(C)CCc2cc(S(=O)(=O)N3CCN(S(=O)(=O)c4c(F)cccc4F)CC3)ccc2O1	7.8	/	/	7.94µM*	/	HeLa viability=-20.9
COc1cc2c(cc1OC)n(CC(=O)Nc1ccc(C)cc1C)c(=O)n1nc(-c3ccccc3)nc21	/	/	/	0.2%	-7.3%
O=c1[nH]c(C2CCCN(S(=O)(=O)c3ccccc3)C2)nc2c1nnn2Cc1cccc(Cl)c1 (stereo not given)	-0.5	3.98µM*	6.2%	-66.7%	-10.9%
Cc1ccc(S(=O)(=O)O/N=C2\CCCc3ccccc32)cc1	-0.6	17.2%	-1.2%	-13.6%	-15.9%
O=S(=O)(c1c(F)cccc1F)C1CCN(S(=O)(=O)c2ccc3c(c2)OCCO3)CC1	-1.6	/	/	-8.7%	/	HeLa viability=-9.2
O=C(c1ccc2c(c1)OCCO2)N1CCN(S(=O)(=O)c2c(F)cccc2F)CC1	1.2	/	/	8.1%	/	HeLa viability=?
CC(C)(C)Cc1nc(-c2ccccn2)no1	-2.9	3.2%	-1.4%	10µM*	-3.0%
CC1CCN(C(=O)c2ccc(NS(=O)(=O)c3cccc4cccnc34)cc2)CC1	-4.9	-36.0%	2.82µM*	-2.3%	2.0%	HeLa viability=-10.4
O=c1[nH][nH]cc1C=Nc1ccccc1O	-4.0	-37.3%	-4.6%	-46.4%	-21.3%
S=C(c1ccc(-c2ccc(Cl)cc2Cl)o1)N1CCCC1	1.2	-8.4%	8.91µM*	49.3%	1.5%	HeLa viability=4.6
O=C(Nc1ccc2c(c1)OCO2)c1ccc(=O)[nH]n1	-0.6	0.8%	4.9%	11.2µM*	0.6%
CN1CCOc2ccc(S(=O)(=O)N3CCN(S(=O)(=O)c4c(F)cccc4F)CC3)cc21	/	/	/	/	/	HeLa viability=3.6
C[C@H]1CN(S(=O)(=O)c2ccc3c(c2)OCCO3)CCN1S(=O)(=O)c1c(F)cccc1F	0.5	/	/	-8.1%	/	HeLa viability=3.9
CN1C(=O)c2cccc3c(S(=O)(=O)Nc4ccccc4F)ccc1c23	1.6	-23.4%	11.2µM*	-74.0%	-2.1%
O=C(c1ccc(OC(F)(F)F)cc1)c1ncc[nH]1	-0.5	-9.1%	/	?	-4.2%
COc1ccccc1-c1ccc(Nc2cccc(C(C)=O)c2)nn1	-0.8	14.9%	-11.2%	70.5%	-5.2%
CSc1ccc(/C=N/NC(=O)c2cccs2)cc1	-3.8	24.1%	-11.9%	?	7.9%
c1csc(-c2noc(COc3ccc4c(c3)CCCC4)n2)c1	-2.6	14.3%	-9.7%	3.98µM*	-15.6%
O=C1CN(S(=O)(=O)c2ccc3c(c2)OCCO3)CCN1S(=O)(=O)c1c(F)cccc1F	/	/	/	/	/	HeLa viability=-13.1
COc1ccc(OC)c(NS(=O)(=O)c2ccc(N3CCCCS3(=O)=O)cc2)c1	/	/	/	/	3.7%
CSCc1ccc(C(=O)N2CCCC(Nc3ccc4c(c3)OCCO4)C2)o1 (stereo not given)	1.3	17.2%	8.6%	0.8%	4.6%
CCN(CC1CCCO1)C(=O)c1cc(COc2cc(C)c(Cl)c(C)c2)on1 (stereo not given)	-1.3	4.1%	7.1%	6.31µM*	?
O=S(=O)(c1ccc2c(c1)OCCO2)N1CCN(S(=O)(=O)c2c(F)cccc2F)CC1	/	/	/	/	/	HeLa viability=?
SMILES	IL-2 act	a7 integrin act	PKM2 activator	BRCA1 expr up	Apoferritin bind	others
CCOc1ccc(CN2CCN(C(=O)c3ccccc3)CC2)cc1	-0.2	0.9%	1.1%	2.6%	-6.5%
CCS(=O)(=O)c1ccc(O)c(NC(=O)CCCC(=O)O)c1	-1.5	21.9%	-12.0%	2.3%	7.1%
Nc1nc(N)nc(-c2cccc(Br)c2)n1	-0.3	23.8%	/	12.6µM*	/
O=c1c(=Nc2ccccc2O)c(=O)c2ccccc12	1.4	-27.4%	0.5%	11.2µM*	?
CCOc1ccc(C(=O)N2CCN(Cc3ccccc3)CC2)cc1	1.5	-7.5%	5.62µM*	25.1%	-18.2%	HeLa viability=0.0
Clc1cc(Cl)c2nc(N3CCOCC3)sc2c1	-3.1	0.0%	0.8%	11.2µM*	7.7%
O=C(NCCOc1ccccc1Cl)c1ncn[nH]1	-4.3	-19.8%	0.4%	1.2%	-2.4%
c1ccc(CCNc2c3c(nc4ncnn24)CCC3)cc1	-1.6	-4.3%	25.1µM*	-70.3%	-10.7%
Cn1cccc1/C=N/NC(=O)c1ccccn1	-4.6	?	-37.7%	10µM*	-8.2%
Cc1cc2c(s1)c1cnn(Cc3ccccc3Cl)c(=O)c1n2C	/	/	/	/	/	HeLa viability=2.4
N=c1c(S(=O)(=O)c2ccc(Cl)cc2)cc2c(=O)n3ccccc3nc2n1CCc1ccccc1	/	/	-4.3%	/	-9.6%
Cc1cc2c(s1)c1cnn(Cc3ccc(F)cc3)c(=O)c1n2C	/	/	/	/	/	HeLa viability=5.9
O=S(=O)(c1ccc2c(c1)OCO2)N1CCN(S(=O)(=O)c2c(F)cccc2F)CC1	/	/	/	/	/	HeLa viability=?
O=S(=O)(NCCCCCNS(=O)(=O)c1c(F)cccc1F)c1ccc2c(c1)OCCO2	0.2	/	/	-8.4%	/	HeLa viability=-1.7
Cc1cc(OCc2cc(C(=O)N(C)CC3CCOCC3)no2)cc(C)c1Cl	-1.8	25.9%	/	?	?
CC(=O)CCc1oc2c([N+](=O)[O-])cccc2c1-c1ccc(C)o1	-0.8	?	10µM*	-34.0%	?
OC(c1ccc(-c2ccccc2)cc1)c1ncc(-c2ccccc2Cl)[nH]1 (stereo not given)	0.5	/	/	-46.3%	/
O=S(=O)(NCC1CN(S(=O)(=O)c2c(F)cccc2F)C1)c1ccc2c(c1)OCCO2	-4.0	/	/	-6.6%	/	HeLa viability=-6.2
COc1ccccc1S(=O)(=O)Nc1ccc(-c2nnc3n2CCCCC3)cc1	0.7	21.0%	20µM*	-3.9%	-2.8%
Cc1cccc(CN2CCN(c3nc4nonc4nc3NC3CC3)CC2=O)c1	-1.2	-11.1%	3.55µM*	0.3%	-6.7%	HeLa viability=-4.4
COc1cccc(S(=O)(=O)N2CCN(S(=O)(=O)c3ccc4c(c3)OCCO4)CC2)c1	/	/	/	/	/	HeLa viability=2.1
C=CCn1cccc(C(=O)Nc2ccc(SC)cc2)c1=O	-4.7	17.9%	/	58.1%	-17.6%
O=C(/C=C/c1ccc(O)c(O)c1)c1ccc(O)cc1O	/	/	/	/	-10.0%
N#Cc1ccc(CSc2ncnc3c2cnn3Cc2ccccc2)cc1	-0.4	22.6%	20µM*	-27.2%	-15.8%	HeLa viability=-2.1
CCCN1C(=O)S/C(=C\c2ccc(N3CCOCC3)o2)C1=O	1.3	-72.6%	3.55µM*	-19.7%	-16.5%
O=C(c1ccccc1)c1cc2cc(Cl)ccc2[nH]1	-0.7	0.0%	/	10µM*	-4.9%
CCN1C(=O)c2cccc3c(S(=O)(=O)Nc4ccccc4)ccc1c23	-2.4	15.9%	3.98µM*	-81.7%	3.0%	HeLa viability=?
O=S(=O)(Nc1cccc2cccnc12)c1ccc(Br)cc1	/	/	/	/	-13.1%
COc1ccc(C(=O)NCCN2C(=O)S/C(=C\c3cccnc3)C2=O)cc1[N+](=O)[O-]	-0.4	-34.2%	3.55µM*	-14.9%	-0.6%	HeLa viability=-8.5
